Bioassay records deposited in PubChem by National Center for Advancing Translational Sciences (NCATS).
An excerpt weighted towards active compounds, which were near 10% of everything screened.
PLK1 PBD inh: qHTS for Inhibitors of PLK1-PDB (polo-like kinase 1 - polo-box domain): Primary Screen | Plk1 PBD binding of FITC phosphopeptide, fluorescence polarization | Potency, µM, for the others: max response, negative = inhibition, actives largely listed as inhibitors | 2.8% of 360,000 active | AID 720504, 2013; also: potency is read from the fitted curve at half-maximal effect; series mostly up to about 57 µM; nearly all actives have a fitted effect of over 65% in size
Mm-Cpn inhibitor: Inhibitors of TCP-1 ring complex (TRiC) of Methanococcus maripaludis (MmCpn): qHTS. purified Mm-Cpn ATPase, ADP Transcreener TR-FRET. 0.031% of 330,000 active. AID 504842, 2011. Chaperonin Mm-Cpn (Methanococcus maripaludis). Potency, µM (series often up to 76.9 µM), inactives show top-dose activity, negative = inhibition, usual class: inhibitors; also: potency is read from the fitted curve at half-maximal effect; nearly all actives have a fitted effect of over 80% in size
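TR-FRET (320 nm excitation; 590 and 665 nm emission) reports ADP made from 10 uM ATP by 25 nM enzyme; compounds were preincubated 10 min, reaction run 30 min, both at 37°C.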
VDR inhibitor: Inhibitors of the vitamin D receptor (VDR): qHTS. Vitamin D3 receptor (Homo sapiens), P11473. VDR-SRC2-3 peptide fluorescence polarization, 2 h. Potency, µM, for inactives: max response, negative = inhibition, actives largely listed as inhibitors. 0.93% of 400,000 active. AID 504847, 2011; also: potency is read from the fitted curve at half-maximal effect
Target sequence (P11473 whole entry, looked up): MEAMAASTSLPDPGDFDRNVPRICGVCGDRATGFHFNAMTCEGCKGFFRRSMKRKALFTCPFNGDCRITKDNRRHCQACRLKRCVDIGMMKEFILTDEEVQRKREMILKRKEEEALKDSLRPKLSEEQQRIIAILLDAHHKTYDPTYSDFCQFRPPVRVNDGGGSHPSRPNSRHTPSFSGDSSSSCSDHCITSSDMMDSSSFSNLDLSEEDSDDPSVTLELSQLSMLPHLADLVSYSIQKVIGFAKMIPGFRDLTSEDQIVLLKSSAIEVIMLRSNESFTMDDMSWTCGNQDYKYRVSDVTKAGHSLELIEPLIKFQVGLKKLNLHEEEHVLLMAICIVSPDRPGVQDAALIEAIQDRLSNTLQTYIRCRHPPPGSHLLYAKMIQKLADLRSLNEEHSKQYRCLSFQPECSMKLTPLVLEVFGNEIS
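Compounds are added to VDR with labelled SRC2-3 coactivator peptide and held 2 h at room temperature. Inhibition of the VDR–peptide interaction is then read as a change in fluorescence polarization.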
CCT chaperon mod: High-Throughput Screening for Modulators of Cytosolic Chaperonin Activity; purified chaperonin ATPase assay, HTRF ADP detection, 30 min; activity change, % (test concentration not listed), hits read low; 0.3% of 360,000 active; in the data active = activity change below about -30%
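TRiC (40 or 20 nM final, by batch activity) in 30 mM Tris pH 7.4, 100 mM KCl, 5 mM MgCl2, 1 mM DTT was treated with compound at 76 uM single dose, then 10 uM ATP, 30 min at 37 °C. ADP was read by HTRF Transcreener.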
G9a inh: qHTS Assay for Inhibitors of Histone Lysine Methyltransferase G9a | Histone-lysine N-methyltransferase EHMT2 (Homo sapiens), Q96KQ7 | AID 504332, 2011 | G9a H3K9 monomethylation, AlphaScreen, 2 h | 8.8% of 350,000 active | Potency, µM (series often up to 102 µM), for the others: top-dose activity, negative = inhibition, actives largely listed as inhibitors; also: potency is read from the fitted curve at half-maximal effect; nearly all actives have a fitted effect of over 75% in size
Target sequence (Q96KQ7 913-1193 limits assumed): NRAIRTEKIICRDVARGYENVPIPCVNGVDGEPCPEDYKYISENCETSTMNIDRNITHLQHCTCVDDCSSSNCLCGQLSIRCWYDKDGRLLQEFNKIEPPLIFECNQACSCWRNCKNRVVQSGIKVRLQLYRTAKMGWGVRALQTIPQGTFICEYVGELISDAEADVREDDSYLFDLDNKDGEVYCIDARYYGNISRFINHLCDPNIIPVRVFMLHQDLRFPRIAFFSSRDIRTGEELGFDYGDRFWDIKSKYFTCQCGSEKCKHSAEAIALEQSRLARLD
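Using a bead-based AlphaScreen, monomethylated H3K9 product from 2 h room-temperature reactions (G9a 20 nM, peptide 500 nM, SAM 20 uM) was detected with 0.5 ug/mL rabbit anti-H3K9me1 antibody.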
Sfp PPTase inh: qHTS Assay for Inhibitors of Bacillus subtilis Sfp phosphopantetheinyl transferase (PPTase); Potency, µM, for inactives: largest response in the series, negative = inhibition, most hits filed as inhibitors; Biochemical Sfp PPTase activity, qHTS; 3.5% of 310,000 active;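 also: the enzyme is Sfp with the accession as filed and its product quenches rhodamine fluorescence; potency is read from the fitted curve at half-maximal effect; 0% = enzyme reaction without inhibitor and -100% = no enzyme wells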
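With Hepes-Na pH 7.6 buffer containing 10 mM MgCl2, Sfp (15 nM) modified BHQ-2-YbbR (12.5 uM) using rhodamine-CoA (5 uM). Two reads 30 minutes apart at 525/598 nm yielded each well's rate.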
The depositor's hits bear a star; [ ] = dose if it differs, or a comment. Unless noted, calls follow the shape of the dose curve; as a rule, active = well fitted curve in the direction sought with a large enough effect; inconclusive = small, poorly fitted or top-dose-only effect, or another doubt; inactive = no such curve, though single readings can be large; an effect the other way counts as inactive or inconclusive. Unless noted, % is scaled to controls: 0 for no effect and ±100 for the full control effect.

Cc1cccc(C)c1NC(=O)c1sc(-n2nc(C)c(Cc3ccccc3)c2C)nc1C was read as VDR inhibitor 8% and G9a inh -2%[59 µM].
`CCc1ccc(CNC(=O)CC2C(=O)NCCN2Cc2ccccc2F)nc1` (configuration not stated) gave PLK1 PBD inh -10%, Mm-Cpn inhibitor -1%, VDR inhibitor 6%, CCT chaperon mod 1, G9a inh 79µM* and Sfp PPTase inh 15%.
Cc1cc(=O)[nH]c(SCC(=O)c2ccc(O)c(O)c2)n1 was read as PLK1 PBD inh 1%, Mm-Cpn inhibitor -1%, VDR inhibitor 19%, CCT chaperon mod 0, G9a inh 7.9µM* and Sfp PPTase inh -58%.
For Cn1cnc([N+](=O)[O-])c1S(=O)(=O)Nc1ccccc1 the results were PLK1 PBD inh -6%, VDR inhibitor -24% and CCT chaperon mod -2.
Screening CSc1ccccc1C(=O)NCCOc1cccc(C)c1 returned PLK1 PBD inh -20%, Mm-Cpn inhibitor -1%, VDR inhibitor -16%, CCT chaperon mod 2, G9a inh 45µM* and Sfp PPTase inh 13%.
For Cc1nnc(NC(=O)CSc2ccc(-c3cccnc3)nn2)s1 the results were PLK1 PBD inh -14%, Mm-Cpn inhibitor 0%, VDR inhibitor -8%, CCT chaperon mod -9, G9a inh inconclusive and Sfp PPTase inh 40µM*.
O=C(C1=C(O)/C(=C/c2ccc(O)cc2)CCC1)C(F)(F)F was read as PLK1 PBD inh 8%, Mm-Cpn inhibitor 0%, VDR inhibitor -10%, CCT chaperon mod -3, G9a inh 10µM* and Sfp PPTase inh -22%.
Screening COC(=O)CN=Cc1c(O)n(-c2ccc(Cl)cn2)c(=O)c2ccccc12 returned PLK1 PBD inh -2%, Mm-Cpn inhibitor 0%, VDR inhibitor 5%, CCT chaperon mod -1, G9a inh -2% and Sfp PPTase inh 8%.
For Cc1cccc(C)c1NC(=O)C(c1ccccc1)N1CCC(c2ccccc2)CC1 (configuration not stated) the results were PLK1 PBD inh -2%.
`O=C(Cc1ccc([N+](=O)[O-])cc1)N1N=C2CCCCC2C1(O)C(F)(F)F` (configuration not stated) gave PLK1 PBD inh -9%, Mm-Cpn inhibitor 0%, VDR inhibitor 10%, CCT chaperon mod -2 and Sfp PPTase inh 8%.
Screening CCc1ccc2oc(C(=O)N(Cc3ccc(N(C)C)cc3)Cc3ccco3)c(C)c2c1 returned VDR inhibitor 4% and G9a inh 10µM*.
COc1ccc(OCCCCn2c(-c3ccc(Cl)cc3)nc3ccccc3c2=O)cc1 was read as VDR inhibitor -14% and G9a inh 40%[59 µM].
`CCOc1[nH]n(-c2ccccc2)c(=O)c1C=Nc1ccccc1` gave PLK1 PBD inh 3%, Mm-Cpn inhibitor -4%, VDR inhibitor 9%, CCT chaperon mod 2, G9a inh 20µM* and Sfp PPTase inh 15%.
For O/N=C/c1ccccc1Oc1ccc(Cl)cc1 the results were PLK1 PBD inh 8.4µM*, Mm-Cpn inhibitor 0%, VDR inhibitor inconclusive, CCT chaperon mod -1 and Sfp PPTase inh -3%.
Cc1cc(NC(=O)Nc2ccc(F)c(Cl)c2)no1 was read as PLK1 PBD inh 13%, Mm-Cpn inhibitor 0%, VDR inhibitor -2%, CCT chaperon mod -8, G9a inh 8%[59 µM] and Sfp PPTase inh 18%.
Screening Cn1cc([N+](=O)[O-])c(C(=O)Nc2cc(Oc3cccnc3)cc([N+](=O)[O-])c2)n1 returned PLK1 PBD inh -5%, Mm-Cpn inhibitor 1%, VDR inhibitor 6%, CCT chaperon mod 1, G9a inh 45µM* and Sfp PPTase inh -9%.
Screening N#CC(C#N)=C1NC(N)=C(C#N)C(c2ccccc2)=C1C#N returned Mm-Cpn inhibitor -28%, G9a inh 3.5µM* and Sfp PPTase inh 56µM*.
`CC(C)Oc1ccc(CNC(=O)c2cnc3sc(N4CCCCC4)nn3c2=O)cc1` gave VDR inhibitor 0% and G9a inh 12%[59 µM].
Screening O=C(Nc1ccc2nc(SCC(=O)N3CCOCC3)sc2c1)c1ccccc1Cl returned VDR inhibitor 15% and G9a inh 1%[59 µM].
CCOC(=O)c1ccc(S(=O)(=O)N2CCN(CC(O)COc3ccc(C#N)cc3)CC2)cc1 (configuration not stated) was read as PLK1 PBD inh -3%, Mm-Cpn inhibitor 0%, VDR inhibitor 15%, CCT chaperon mod -3, G9a inh 35µM* and Sfp PPTase inh -20%.
`Cc1cc(C)c(C(=O)CSc2nnc(C)c(=O)[nH]2)cc1C` gave PLK1 PBD inh -15%, Mm-Cpn inhibitor -1%, VDR inhibitor -2%, CCT chaperon mod 0, G9a inh 40µM* and Sfp PPTase inh 8%.
For CCCC/C=C/[C@H](c1ccccc1)[C@H](CO)Cc1ccccc1 the results were VDR inhibitor 5% and Sfp PPTase inh 7%.
Screening CC1CCCCC1NC(=O)COC(=O)c1c2c(nc3ccccc13)/C(=C/c1ccco1)CC2 (configuration not stated) returned PLK1 PBD inh 11µM*, Mm-Cpn inhibitor -3%, VDR inhibitor -23%, CCT chaperon mod -2, G9a inh inconclusive and Sfp PPTase inh -53%.
`CCC/C=C(\CCC)C(NC(=O)Oc1ccc(F)cc1)c1ccc(C(=O)OC)cc1` (configuration not stated) gave Sfp PPTase inh 14%.
CSc1ccccc1NC(=S)N/N=C/c1cccn1Cc1cccc(C)c1 was read as PLK1 PBD inh 0%, Mm-Cpn inhibitor -3%, VDR inhibitor -10%, CCT chaperon mod -3, G9a inh 25µM* and Sfp PPTase inh 12%.
`Cc1cc(=O)oc2cc(NC(=O)c3ccc(OC(F)F)cc3)ccc12` gave PLK1 PBD inh -11%, Mm-Cpn inhibitor -2%, VDR inhibitor 10%, CCT chaperon mod 2, G9a inh -10% and Sfp PPTase inh -10%.
